Bioassay records from PubChem.
The list is not random: actives were taken first. Their share in the collection is about 2.4%.
D2 PAM-1 = positively modulates the human D2 dopamine receptor allosterically | P14416 | HEK293 T-REx D2, calcium flux, EC20 dopamine potentiation | potentiation, % at 10 µM | 0.34% of 340,000 active | AID 485347;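 active = potentiation over 3 SD above the plate norm, cut at about 30% in these data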
Target sequence (P14416 whole entry, looked up): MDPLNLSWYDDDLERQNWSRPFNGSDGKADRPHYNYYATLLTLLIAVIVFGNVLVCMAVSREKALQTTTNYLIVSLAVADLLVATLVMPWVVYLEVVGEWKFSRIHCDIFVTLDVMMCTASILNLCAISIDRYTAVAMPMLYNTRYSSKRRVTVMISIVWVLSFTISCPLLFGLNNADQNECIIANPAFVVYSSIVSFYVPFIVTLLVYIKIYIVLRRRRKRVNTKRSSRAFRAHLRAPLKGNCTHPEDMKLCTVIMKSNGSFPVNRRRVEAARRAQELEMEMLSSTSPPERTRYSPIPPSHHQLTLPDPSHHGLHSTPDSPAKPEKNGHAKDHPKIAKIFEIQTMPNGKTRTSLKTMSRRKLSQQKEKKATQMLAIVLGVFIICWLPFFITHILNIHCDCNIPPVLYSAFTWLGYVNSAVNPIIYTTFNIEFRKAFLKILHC
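Calcium flux readout, no-wash dye, 1 read/s. Inducible HEK293 Trex D2 line, overnight 30 C. Compound alone 180 s (agonist flags), then EC20 dopamine, another 180 s to score potentiation.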
D2 ag-1 = human D2 receptor agonism in beta-arrestin assay; 0.084% of 360,000 active; P14416; activation, % (test concentration not listed); AID 624465; DiscoveRx PathHunter D2 beta-arrestin, luminescence, 90 min; 100% = 57 uM dopamine signal; in the data active = activation above about 40%; inconclusive = between about 15% and that limit
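DiscoveRx PathHunter D2 beta-arrestin cells (2,100/well) attached overnight, then compound-stimulated 90 min at 37 C in HBSS/10 mM HEPES/0.1% Tween-20 buffer; beta-galactosidase complementation read by luminescence after 1 h at ambient temperature. Dopamine 57 uM final (EC100) as control.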
D2 ag-2 = agonists of human D2 dopamine receptor | P14416 | HEK293 T-REx D2 cells, calcium flux agonist mode | activation, % at 2 µM | 0.53% of 340,000 active | AID 485358;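 active = activation over 3 SD above normal in the single-dose calcium agonist read, cut at about 30% in these data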
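Tetracycline-induced HEK293 T-REx cells with force-coupled D2 receptor, plated overnight at 30 C, loaded with no-wash calcium dye. After a 10 s baseline, compound was pin-added and calcium flux read kinetically for 180 s; calcium rises flagged agonists.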
D2 antagonist = D2 dopamine receptor (human) antagonism; AID 485344; HEK293 TREx D2 cells, calcium flux, dopamine EC80; inhibition, % at 10 µM; 2% of 340,000 active; in the data active = inhibition above about 30%; inactive = below that, where a call was filed
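Inhibition of EC80 dopamine-driven calcium flux, recorded kinetically, defines activity here; cells are a tetracycline-induced HEK293 T-REx line expressing force-coupled D2.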
D2 PAM-2 = potentiates the human D2 dopamine receptor allosterically; potentiation, % (no concentration beside the values); P14416; DiscoveRx D2 beta-arrestin cells, luminescence, 90 min; 100% = 57 uM dopamine signal; 0.23% of 360,000 active; in the data active = potentiation above about 50%; inconclusive = mostly about 30% to 49%
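PathHunter beta-arrestin assay in DiscoveRx D2 cells. Compounds were added with an EC20 of dopamine (50 nM final) for 90 min at 37 deg C. Luminescence was read 1 h after detection reagent, with 57 uM dopamine as the EC100 control.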
Each line names hits and unclear results; the compound was inactive in the other large screens; ! = not active in a repeat.

CC(=O)c1c(OCC(=O)O)ccc2c(C)cc(=O)oc12	D2 antagonist 47
O=C(COc1ccccc1)OCC(=O)c1ccc(S(=O)(=O)N2CCCCC2)cc1	D2 antagonist 31
Cc1ccc(C)c(C(=O)O/N=C(\N)c2ccc(Br)cc2)c1	D2 PAM-2 56.6
CCCCn1c(SCC(=O)Nc2cc(C)on2)nnc1-c1cccs1	none
COC(=O)Nc1nc2c(C)cccc2s1	D2 antagonist 38
CCCN1C=CC(=C/C=C(\C#N)C(=O)OCC)C=C1	D2 ag-2 34.5 (no result: D2 ag-1, D2 PAM-2)
O=S(=O)(NCCc1csc2nc(-c3ccc(F)cc3)nn12)c1ccc(Br)cc1	none (no result: D2 ag-1, D2 antagonist, D2 PAM-2)
O=C(Cn1c(=O)nc(-c2ccccc2)c2ccccc21)NCc1ccc(Cl)cc1	none (no result: D2 ag-1, D2 antagonist, D2 PAM-2)
COc1cccc(CNC(=O)C2=C(C)C(=O)OC23CCN(C(C)=O)CC3)c1OC	none (no result: D2 ag-1, D2 antagonist, D2 PAM-2)
O=C(NNC(=O)c1cccs1)c1ccc([N+](=O)[O-])cc1	D2 antagonist 61.3
Cn1c(SCc2ccc(Br)cc2)nc2ccccc2c1=O	none
COc1ccc(NC(=O)NCCN2CCN(c3cccc(Cl)c3)CC2)cc1	D2 antagonist 36.1
N=c1c2c(-c3ccccc3)c(-c3ccccc3)n(Cc3ccco3)c2ncn1Cc1ccccc1	none
O=C(NC1CC2CCC(C1)N2Cc1ccccc1)c1ccccc1Cl (stereo not given)	D2 antagonist 74.5
COc1ccccc1CNS(=O)(=O)c1c(C(=O)N2CCCCC2)c(C)n(C)c1C	D2 antagonist 30
CCC1(C)NC(=O)N(CC(=O)N2CCC(Cc3ccccc3)CC2)C1=O (stereo not given)	none
CCOc1ccc(CNS(=O)(=O)c2ccc3[nH]c4c(c3c2)CCCC4)cc1OC	none (no result: D2 ag-1, D2 antagonist, D2 PAM-2)
COc1ccccc1NC(=O)Cn1c(=O)n(C)c(=O)c2sc3c(c21)COC(C)(C)C3	D2 antagonist 32
COC(=O)c1ccccc1NC(=O)c1ccc2c(c1)CCN2S(=O)(=O)c1ccc(Cl)cc1	none (no result: D2 ag-1, D2 antagonist, D2 PAM-2)
Cc1ccc(NC(=O)C2CC(=O)NC(N3CCCCC3)=N2)cc1Cl (stereo not given)	D2 antagonist 71
CCOc1ccc(C(=O)Nc2ccc3c(c2)OCCO3)cc1OC	none
Cc1cc2c(cc1NS(=O)(=O)c1cccc(C#N)c1)n(C)c(=O)c(=O)n2C	none (no result: D2 ag-1, D2 ag-2, D2 antagonist, D2 PAM-2)
Cc1ccccc1CSCCNC(=O)CN(c1ccccc1)S(=O)(=O)N(C)C	none (no result: D2 ag-1, D2 antagonist, D2 PAM-2)
COC(=O)CCC(=O)OC	none (no result: D2 PAM-1, D2 ag-2, D2 antagonist)
Cc1ccc(N2CCN(CC(O)COc3ccccc3)CC2)cc1 (stereo not given)	D2 antagonist 39
COc1ccccc1/C=C/CN1CCN(Cc2ccc(F)cc2)C(CCO)C1 (stereo not given)	none (no result: D2 PAM-1, D2 ag-2, D2 antagonist)
CCN(Cc1ccccc1)C(=O)C1CCN(Cc2ccc(SC)cc2)CC1	D2 antagonist 80.6
C/C(=N\NC(=O)c1cc2ccccc2cc1O)c1ccc2c(c1)OCO2	D2 antagonist 33
COc1cc(/C=C(/C#N)c2nc3ccccc3[nH]2)ccc1OCC(=O)Nc1ccccc1C	none
COCCCC/C(=N\OCCN)c1ccc(C(F)(F)F)cc1	D2 antagonist 53.9!
CCn1cc(C(=O)OCC(=O)c2cc(C)n(-c3cccc(C(F)(F)F)c3)c2C)c(=O)c2ccc(C)nc21	D2 PAM-1 31
CCN(Cc1ccccc1)C1CCN(Cc2ccc(SC)cc2)CC1	none (no result: D2 PAM-1, D2 ag-2, D2 antagonist)
C=CCc1ccccc1OCC(O)CN1CCN(c2ccccc2F)CC1 (stereo not given)	D2 antagonist 66
CC1CN(CCOc2ccc([N+](=O)[O-])cc2)CC(C)O1 (stereo not given)	none
C/C(=N\Nc1ccc(Cl)c(C(=O)O)c1)c1ccc(N2CCOCC2)cc1	D2 antagonist 33.1
Cc1ccc(S(=O)(=O)N2CCOCC2)cc1NC(=O)CSc1ncccn1	none
CCc1ccc(C(=O)NNC(=O)Cn2c(=O)cnc3ccccc32)cc1	none
CC(NC(=O)C1CCN(C(=O)c2ccc(F)cc2)CC1)c1ccc(-n2ccnc2)cc1 (stereo not given)	D2 antagonist 31
O=C(Nc1ccc(OC(F)(F)F)cc1)C1CC(=O)N(Cc2ccco2)C1 (stereo not given)	D2 antagonist 47.3
COc1cccc(C(=O)n2nc(-c3ccco3)nc2NCc2cccs2)c1	none (no result: D2 ag-1, D2 antagonist, D2 PAM-2)
O=C(c1ccco1)N1CCN(C(=O)c2ccco2)CC1	none (no result: D2 PAM-1, D2 ag-2, D2 antagonist)
Cc1ccc(C(=O)Nc2cc(C(F)(F)F)ccc2-n2cncn2)o1	none
Cc1ccc(C)c(Cn2c(CO)nc3ccccc32)c1	none
CC(C)N(Cc1nc(-c2ccccc2)no1)C(=O)CCCN1C(=O)c2ccccc2C1=O	D2 PAM-1 35
CC1CCCCN1S(=O)(=O)c1ccc(C(=O)Nc2sccc2C(N)=O)cc1 (stereo not given)	D2 antagonist 31.4
O=C(O)c1ccc(NS(=O)(=O)c2ccc3c(c2)C(=O)c2ccccc2C3=O)cc1	none
CCOc1ccc(N2CC(NC(=O)c3ccc(S(=O)(=O)N4CCOCC4)cc3)CC2=O)cc1 (stereo not given)	none (no result: D2 ag-1, D2 antagonist, D2 PAM-2)
CC(C)c1ccc(NC(=O)CSC2=Nc3ccccc3C3=NC(CCC(=O)NCc4cccs4)C(=O)N23)cc1 (stereo not given)	none (no result: D2 PAM-1, D2 ag-1, D2 antagonist, D2 PAM-2)
Cc1c(C)n(O)c2ccc3nonc3c12	D2 antagonist 41.1
CCc1ccc(C2=C(C)C(N3CCC(C(=O)NCc4ccc(C)o4)CC3)=NS2(=O)=O)cc1	none (no result: D2 ag-1, D2 ag-2, D2 antagonist, D2 PAM-2)
CC1CCCN(S(=O)(=O)c2ccc(C(=O)Nc3nnc(-c4ccccn4)o3)cc2)C1 (stereo not given)	D2 antagonist 34.6
CN(Cc1ccccc1)C(=C(Cl)Cl)C(=C1NCCN1)[N+](=O)[O-]	D2 antagonist 34
CCOc1ccc(CNS(=O)(=O)c2cc3c(cc2C)NC(=O)CO3)cc1OC	none (no result: D2 ag-1, D2 antagonist, D2 PAM-2)
CCOC(=O)N1CCN(CC(O)COc2ccc(C(C)C)c(C)c2)CC1 (stereo not given)	D2 ag-2 31
Cc1ccc(-c2nn(-c3ccccc3Cl)cc2C(=O)NCC2CCCO2)cc1 (stereo not given)	D2 antagonist 30.9
COc1ccc(CCNC(=O)CCC(=O)c2cccs2)cc1OC	D2 antagonist 44
COc1ccc(NC(=O)CSc2nc(-c3ccc(C)cc3)cc(C(F)(F)F)c2C#N)cc1	D2 PAM-1 30.9 (no result: D2 ag-2, D2 antagonist)
Cc1cccc(C(=O)NC(=S)NNC(=O)c2ccccc2Cl)c1	D2 ag-2 31
Cc1coc2c(C)c3oc(=O)c(CCC(=O)N4CCC(C(=O)NCCCC(=O)O)(c5ccccc5)CC4)c(C)c3cc12	D2 PAM-1 41
Cc1sc2nc(CSc3ccccc3)nc(NCCN(C)C)c2c1C	none
COc1ccc(Cl)cc1NC(=O)CNC(c1ccccc1)c1ccccc1	none
CCc1nn2c(=O)cc(COC(=O)c3ccccc3NC(=O)COc3ccc(C)c(C)c3)nc2s1	none (no result: D2 ag-1, D2 antagonist, D2 PAM-2)
